Measurements: the supplement of paper PMC4466140

Biological target: CaNbp2
Assay: SPOT peptide array binding signal intensity (averaged, normalized) (arbitrary units (background-subtracted, floor 0; scale differs between SH3 domains)); higher = stronger binding of the SH3 domain to the peptide
Protocol: (§1)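 GST-tagged SH3 domains from S. cerevisiae (Sc), A. gossypii (Ag), C. albicans (Ca) and S. pombe (Sp) were incubated at 10 ug/ml overnight at 4 C on cellulose SPOT membranes carrying 292 synthetic 15-mer peptides mined from the S. cerevisiae proteome (cysteines replaced by serines). Binding was detected with anti-GST antibody, HRP secondary and chemiluminescence, quantified with Genespotter, and reported as normalized spot intensities averaged over biological replicates.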

Binder | SPOT peptide array binding signal intensity
LYKRKPILLPDPKPL | 33

Biological target: CaRvs167
Assay: as above
Protocol: as §1

Binder | SPOT peptide array binding signal intensity
LYKRKPILLPDPKPL | 7.67

Biological target: CaRvs167-3
Assay: as above
Protocol: as §1

Binder | SPOT peptide array binding signal intensity
LYKRKPILLPDPKPL | 1.75

Biological target: CaSho1
Assay: as above
Protocol: as §1

Binder | SPOT peptide array binding signal intensity
LYKRKPILLPDPKPL | ≤ 0

Biological target: CaSla1-D1-D2
Assay: as above
Protocol: as §1

Binder | SPOT peptide array binding signal intensity
LYKRKPILLPDPKPL | 50

Biological target: CaSla1-D3
Assay: as above
Protocol: as §1

Binder | SPOT peptide array binding signal intensity
LYKRKPILLPDPKPL | ≤ 0

Biological target: ScAbp1
Assay: as above
Protocol: as §1

Binder | SPOT peptide array binding signal intensity
LYKRKPILLPDPKPL | 38

Biological target: ScBbc1
Assay: as above
Protocol: as §1

Binder | SPOT peptide array binding signal intensity
LYKRKPILLPDPKPL | 2

Biological target: ScBem1-D1
Assay: as above
Protocol: as §1

Binder | SPOT peptide array binding signal intensity
LYKRKPILLPDPKPL | 3

Biological target: ScBzz1-D1
Assay: as above
Protocol: as §1

Binder | SPOT peptide array binding signal intensity
LYKRKPILLPDPKPL | 20.5

Biological target: ScBzz1-D2
Assay: as above
Protocol: as §1

Binder | SPOT peptide array binding signal intensity
LYKRKPILLPDPKPL | 15.5

Biological target: ScCyk3
Assay: as above
Protocol: as §1

Binder | SPOT peptide array binding signal intensity
LYKRKPILLPDPKPL | ≤ 0

Biological target: ScFus1
Assay: as above
Protocol: as §1

Binder | SPOT peptide array binding signal intensity
LYKRKPILLPDPKPL | ≤ 0

Biological target: ScHof1
Assay: as above
Protocol: as §1

Binder | SPOT peptide array binding signal intensity
LYKRKPILLPDPKPL | ≤ 0

Biological target: ScHse1
Assay: as above
Protocol: as §1

Binder | SPOT peptide array binding signal intensity
LYKRKPILLPDPKPL | 267

Biological target: ScLsb1
Assay: as above
Protocol: as §1

Binder | SPOT peptide array binding signal intensity
LYKRKPILLPDPKPL | 162

Biological target: ScLsb2
Assay: as above
Protocol: as §1

Binder | SPOT peptide array binding signal intensity
LYKRKPILLPDPKPL | 838

Biological target: ScLsb3
Assay: as above
Protocol: as §1

Binder | SPOT peptide array binding signal intensity
LYKRKPILLPDPKPL | 7

Biological target: ScLsb4
Assay: as above
Protocol: as §1

Binder | SPOT peptide array binding signal intensity
LYKRKPILLPDPKPL | ≤ 0

Biological target: ScMyo3
Assay: as above
Protocol: as §1

Binder | SPOT peptide array binding signal intensity
LYKRKPILLPDPKPL | ≤ 0

Biological target: ScMyo5
Assay: as above
Protocol: as §1

Binder | SPOT peptide array binding signal intensity
LYKRKPILLPDPKPL | 0.5

Biological target: ScNbp2
Assay: as above
Protocol: as §1

Binder | SPOT peptide array binding signal intensity
LYKRKPILLPDPKPL | 14.5

Biological target: ScPex13
Assay: as above
Protocol: as §1

Binder | SPOT peptide array binding signal intensity
LYKRKPILLPDPKPL | ≤ 0

Biological target: ScRvs167
Assay: as above
Protocol: as §1

Binder | SPOT peptide array binding signal intensity
LYKRKPILLPDPKPL | 16.7

Biological target: ScSho1
Assay: as above
Protocol: as §1

Binder | SPOT peptide array binding signal intensity
LYKRKPILLPDPKPL | 62.5

Biological target: ScSla1-D1-D2
Assay: as above
Protocol: as §1

Binder | SPOT peptide array binding signal intensity
LYKRKPILLPDPKPL | 135

Biological target: ScSla1-D3
Assay: as above
Protocol: as §1

Binder | SPOT peptide array binding signal intensity
LYKRKPILLPDPKPL | 5

Biological target: SpAbp1-D1
Assay: as above
Protocol: as §1

Binder | SPOT peptide array binding signal intensity
LYKRKPILLPDPKPL | 29

Biological target: SpBbc1
Assay: as above
Protocol: as §1

Binder | SPOT peptide array binding signal intensity
LYKRKPILLPDPKPL | ≤ 0

Biological target: SpBzz1-D1
Assay: as above
Protocol: as §1

Binder | SPOT peptide array binding signal intensity
LYKRKPILLPDPKPL | 188
